Results published in PubChem BioAssay AID1259343 (VanderVen Lab, College of Veterinary Medicine, Cornell …, 2017).
Among all 6,200 compounds or so, about 2,900 (47%) were called active. Rule as the data show it: active = inhibition above about 50%; inactive = the rest. So high a share suggests a set chosen from earlier hits. This is one part of the list.

assay: Mycobacterium tuberculosis growth inhibition, primary screen (AID 1259343); conditions: inhibition: at 10 µM, hits give high values; outcome: 10 uM

Row | Structure (SMILES) | inhibition
1 | Cc1nc(-n2nc(-c3ccco3)cc2NC(=O)c2c(F)cccc2F)[nH]c(=O)c1C | 99.8% (active)
2 | Cc1cc(C)[n+]2c(-c3ccccc3)csc2n1 | 80% (active)
3 | O=C(Cc1cccs1)Nc1ncc(Cc2ccc(F)c(F)c2)s1 | 44.8% (inactive)
4 | CCC(=O)Nc1sc2c(c1-c1nc3ccccc3s1)CCN(CC)C2 | 60.8% (active)
5 | CCCc1nnc(NC(=O)CC(=O)Nc2ccccc2C(=O)O)s1 | 9.89% (inactive)
6 | COc1ccc(-n2nnnc2SCCOc2ccc(Br)cc2)cc1 | inactive
7 | N#CC(C#N)=C(C=Cc1ccc(OC(F)F)cc1)C1CC1 | -8.38% (inactive)
8 | C=CCn1c(-c2ccc(Cl)cc2Cl)csc1=Nc1cccc(O)c1 | -10.5% (inactive)
9 | CCCCOc1cccc2c1CCN(CC)C2=O | -1.17% (inactive)
10 | CC1CCC(NC(=O)c2sccc2-n2cccc2)CC1 (configuration not stated) | 87.7% (active)
11 | CCc1ccc(CN(C)Cc2nc(-c3cccc(Cl)c3)no2)nc1 | 24.1% (inactive)
12 | C=Cc1ccc(Cn2cc(C(=O)NCc3ccco3)sc2=O)cc1 | 7.16% (inactive)
13 | Cc1nc(C)c(-c2csc(Nc3cccnc3)n2)s1 | 35.7% (inactive)
14 | NC(=O)c1ccccc1OCc1csc(COc2ccc(F)cc2)n1 | 15.8% (inactive)
15 | Cc1cc(C)c2sc(NCC(C)C)nc2c1 | 13.6% (inactive)
16 | COCCNc1c2c(nc3c(-c4ccccc4)c(C)nn13)CCCC2 | 25.2% (inactive)
17 | Fc1ccc(Cn2nnc3c(SCc4cccc(F)c4)ncnc32)cc1 | 73.3% (active)
18 | CCC1C=CCN1C(=O)c1cc(COc2ccc3sc(C)nc3c2)on1 (configuration not stated) | 94.8% (active)
19 | O=C(Nc1ccc(Cl)cc1)c1c(Cl)nsc1Cl | 68.1% (active)
20 | FC(F)(F)c1cc(Cl)c2nnc(SCCN3CCSCC3)n2c1 | -6.99% (inactive)
21 | O=c1c(Br)cccc(Br)c1O | 99.7% (active)
22 | O=C(NCC1CCCC1)n1ccnc1 | 79.2% (active)
23 | N#Cc1cccc(OCCN2CCCc3cc(F)ccc32)c1 | 36.8% (inactive)
24 | Cc1ccc(NS(=O)(=O)c2ccc(F)cc2[N+](=O)[O-])c(F)c1 | 50.2% (active)
25 | Cc1c[nH]c(=O)n1-c1ccc(C(=O)N2CCCC2c2ccccc2)cc1 (configuration not stated) | -8.28% (inactive)
26 | Cc1csc(Sc2ccc(NC(=O)c3cnn(C)c3C)cc2)n1 | 16.3% (inactive)

Row | Structure (SMILES) | inhibition
27 | CN(Cc1ccco1)C(=O)NCCc1cccc(Cl)c1 | 49.7% (inactive)
28 | CN(Cc1ccccc1C(F)(F)F)c1ncc(C(N)=O)cc1Cl | 39.2% (inactive)
29 | CCC(=O)c1cccc(-c2ccc(NC(C)=O)cc2)c1 | 78.7% (active)
30 | O=C(Nc1ccc(SCc2cccnc2)cc1)C1=COCCO1 | 61% (active)
31 | CN(C)CC/C=C1\c2ccccc2Sc2ccc(Cl)cc21 | 90.1% (active)
32 | Cc1nc2cc(OCc3cc(C(=O)NCc4cc(F)ccc4C)no3)ccc2s1 | 22.2% (inactive)
33 | Nc1ccc(Cl)c(Cl)c1 | 85.7% (active)
34 | O=C(Nc1ccccc1N1CCCC1)c1cc(C2CC2)on1 | 36.3% (inactive)
35 | CCc1ccccc1Nc1nnc(SCC(=O)NC(C)C)s1 | 102% (active)
36 | CN(Cc1ccc(Cl)c(Cl)c1)C(=O)c1csc(-c2cccs2)n1 | 56.2% (active)
37 | CC(NCCC(c1ccccc1)c1ccccc1)c1ccccc1 (configuration not stated) | 58.2% (active)
38 | Cc1oc(-c2ccc3ccccc3c2)nc1CN1CCN(C(=O)c2ccco2)CC1 | 78.8% (active)
39 | Cc1nc(-c2ccc(Oc3ccc(C(F)(F)F)cn3)cc2)no1 | 89.7% (active)
40 | COc1cc(C(=O)N2CCOC(COc3cccc(C(F)(F)F)c3)C2)ccc1F (configuration not stated) | 62.2% (active)
41 | Cc1c2c(nc3cc4c(cc13)OCO4)CCc1ccccc1-2 | 76.4% (active)
42 | COc1ccccc1Nc1nnc(SCC(=O)c2ccc(O)c(O)c2)s1 | 83.9% (active)
43 | O=C(Nc1ncc(-c2ccccc2)s1)C1CSCCS1 (configuration not stated) | 95.8% (active)
44 | Cc1ccc(CNC(=O)CN2CCc3sccc3C2C)cc1 (configuration not stated) | 27% (inactive)
45 | COc1ccc(-c2csc(NC3CCCC3)n2)c(OC)c1 | 16.6% (inactive)
46 | O=S(=O)(Nc1ccc(F)cc1F)c1ccc(Cl)cc1F | -21.9% (inactive)
47 | Cc1nc(SCC(=O)c2cccs2)c2c3c(sc2n1)CCCC3 | -1.14% (inactive)
48 | O=C(Nc1nc(-c2ccco2)c(-c2ccco2)s1)c1cnccn1 | -27.4% (inactive)
49 | CCCC(C)NC(=O)COc1ncnc2scc(-c3ccc(C)cc3)c12 (configuration not stated) | 49.2% (inactive)
50 | Clc1ccccc1Cc1noc(CN2CCN(Cc3ccccc3)CC2)n1 | 51.2% (active)
51 | CCCc1cc(N2CCCC2)n2nc3nc(C)cc(C)c3c2n1 | 22% (inactive)
52 | Oc1ccc(C=NNC(=S)NCC2CCCO2)c(O)c1 (configuration not stated) | 101% (active)
